Unmarked numbers belong to inactive results. Calls follow the shape of the full dose curve.
These compounds were tested against Estrogen receptor (Homo sapiens) (UniProt P03372) (assay: qHTS assay to identify small molecule agonists of the estrogen receptor alpha (ER-alpha) signaling pathway in the presence of an antagonist (AID 1259383; also: top concentration of the series differs between compounds; nearly all actives have a fitted effect of over 15% in size)). Conditions: VM7Luc4E2 cells, ERE-luciferase, +ICI-182,780, 22 h; series mostly up to 92.4 µM; activation: at the top concentration.
Estrogen receptor (Homo sapiens), sequence (P03372 whole entry, looked up): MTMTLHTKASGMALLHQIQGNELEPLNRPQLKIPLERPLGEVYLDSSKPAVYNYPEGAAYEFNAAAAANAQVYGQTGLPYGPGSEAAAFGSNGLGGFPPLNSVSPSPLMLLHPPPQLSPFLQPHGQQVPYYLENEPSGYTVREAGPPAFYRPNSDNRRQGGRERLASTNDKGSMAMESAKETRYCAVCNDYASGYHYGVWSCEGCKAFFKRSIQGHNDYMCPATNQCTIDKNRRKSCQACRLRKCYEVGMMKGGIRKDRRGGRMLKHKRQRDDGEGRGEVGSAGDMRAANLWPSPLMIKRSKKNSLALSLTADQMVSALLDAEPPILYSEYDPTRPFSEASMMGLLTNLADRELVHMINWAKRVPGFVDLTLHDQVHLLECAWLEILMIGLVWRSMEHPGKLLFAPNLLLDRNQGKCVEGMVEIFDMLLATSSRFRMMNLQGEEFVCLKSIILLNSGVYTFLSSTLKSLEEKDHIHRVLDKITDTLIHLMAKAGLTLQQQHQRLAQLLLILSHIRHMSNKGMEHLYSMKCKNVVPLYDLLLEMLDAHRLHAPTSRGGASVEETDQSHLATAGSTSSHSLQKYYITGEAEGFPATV
From the text: National Center for Advancing Translational Sciences [NCATS] NIH Chemical Genomics Center [NCGC] U.S. Environmental Protection Agency [EPA] National Institutes of Environmental Health Sciences [NIEHS] National Toxicology Program [NTP] Assay overview: Estrogen receptor (ER), a member of nuclear hormone receptor plays an important role in development, metabolic homeostasis and reproduction. Two subtypes of ER, ER-alpha and ER-beta, have similar expression patterns with some uniqueness in both types. Endocrine disrupting chemicals (EDCs) and their interactions with steroid hormone receptors like ER causes disruption of normal endocrine function. Therefore, it is important to understand the effect of environmental chemicals in ER signaling pathway. For identifying ER agonists, VM7Luc4E2 cell line has been used in the current assay. VM7Luc4E2 cell line (provided by Denison MS, University of California) endogenously expresses full-length ER-alpha and is stably transfected with a plasmid containing four estrogen responsive elements (ERE) upstream of a luciferase reporter gene. This current screening for measuring luciferase reporter gene activity using VM7Luc4E2 cells against Tox21 10K library collection is a confirmation study on agonist mode screening in presence of ER-antagonist (ICI-182,780) at 10.0nM final concentration.
Assay Protocol Summary: VM7Luc4E2 cells were cultured in phenol red free assay medium containing 10% charcoal stripped FBS for 5 days prior to the assay. The cells were dispensed at 4,000 cells in 4uL of assay medium per well into white wall/solid-bottom 1536-well plates (Corning Life Sciences, Corning, NY) using a Multidrop Combi (Thermo Fisher Scientific Inc., Waltham, MA) dispenser. After the assay plates were incubated at 37C and 5% CO2 for 24hr, 1uL of 10.0nM (final concentration) ICI-182,780 or assay buffer was added using two separate tips of Flying Reagent Dispenser (FRD, Aurora Discovery, San Diego, CA). Then 23nL of compounds dissolved in DMSO at 15 concentrations and positive controls or DMSO only was transferred to the assay plates by a Pintool station (Wako, San Diego, CA). The assay plates were incubated at 37C and 5% CO2 for 22hr. For luciferase read, 4uL/well ONE-Glo reagent (Promega Corporation, Madison, WI) was added to each well using FRD and after 30min incubation at room temperature, luminescence signal was measured on ViewLux plate reader (PerkinElmer, Shelton, CT).
% is scaled to controls: 0 for no effect and ±100 for the full control effect.

How did the “activation” value turn out when `ClC(Cl)(Cl)C(Cl)(Cl)Cl` was run?
Its value is -0.907%.

For `Nc1cnn(-c2ccccc2)c(=O)c1Cl`, which “activation” value is on record?
The value was 1.86%.

`ClC(Cl)C(Cl)Cl` was tested. Which “activation” value did it give?
The value was -0.376%.

For `CCCCP(CCCC)CCCC`, which “activation” value is on record?
Its value is -2.21%.

Which “activation” value does the source give for `COc1ncc(F)c2nc(S(=O)(=O)Nc3c(F)cccc3F)nn12` here?
The value was 0.123% [at 42.5 µM].

How did the “activation” value turn out when `CC(C)(C)C(=O)C(Oc1ccc(Cl)cc1)n1cncn1` (stereo not given) was run?
Its value is -1.19%.

Which “activation” value does the source give for `CS(=O)(=O)c1cc(C(F)(F)F)ccc1C(=O)c1cnoc1C1CC1` here?
The value was -1.67%.

With `CC(=O)[C@H]1CC[C@H]2[C@@H]3CC[C@H]4C[C@H](O)CC[C@]4(C)[C@H]3C(=O)C[C@]12C` as the compound, how does the “activation” value read?
The value was 0.29% [at 42.5 µM].

For `O=C1c2ccccc2C(=O)c2ccccc21`, which activation is on record?
The activation was 5.54% [at 19 µM].

`O=C(Oc1ccc(Br)cc1)N1CCN2CCC1CC2` was tested. Which “activation” value did it give?
The value was 2.8%.

Which “activation” value does the source give for `O=C(Nc1ccccc1)c1ccccc1I` here?
The value was 7.25%.

`CSc1nc(N=[N+]=[N-])nc(NC(C)C)n1` was tested. Which “activation” value did it give?
Its value is 0.159%.

How did the “activation” value turn out when `[O]=[Cd]` was run?
The value was -1.69%.

How did the “activation” value turn out when `CC(=O)C(Cl)Cl` was run?
The value was -0.138%.

With `CCC(Cl)[N+](=O)[O-]` (stereo not given) as the compound, how does the “activation” value read?
Its value is 0.301%.

Which “activation” value does the source give for `CCCCCCI` here?
The value was -0.228%.

How did the “activation” value turn out when `CC1=C(C(=O)Nc2ccccc2)S(=O)(=O)CCO1` was run?
The value was -3.89%.

Which “activation” value does the source give for `CCC(=O)C(CCN(C)C)(c1ccccc1)c1ccccc1` here?
Its value is -0.976% [at 42.5 µM].

With `CCC(=O)c1ccccc1` as the compound, how does the “activation” value read?
Its value is 0.999%.

How did the “activation” value turn out when `CC1(C)CON(Cc2ccccc2Cl)C1=O` was run?
The value was 2.42%.

Which “activation” value does the source give for `Nc1cc2c3c(c1)C(c1ccccc1)=N[C@@H](NC(=O)c1cccnc1)C(=O)N3CC2` here?
Its value is -2.36%.

With `Cc1coc2c1CCC(C)C2` (stereo not given) as the compound, how does the “activation” value read?
The value was -0.685%.

Which “activation” value does the source give for `CCC(C)n1c(=O)[nH]c(C)c(Br)c1=O` (stereo not given) here?
Its value is 0.45%.

Which “activation” value does the source give for `CCC1(c2ccccc2)C(=O)NC(=O)NC1=O` here?
Its value is 0.0113%.

How did the “activation” value turn out when `CC1CCCCC1NC(=O)Nc1ccccc1` (stereo not given) was run?
Its value is 6.81%.

`CCOP(=S)(OCC)Oc1ncn(-c2ccccc2)n1` was tested. Which “activation” value did it give?
Its value is 5.61%.

How did the “activation” value turn out when `CC(C)NCC(O)c1ccc(N)c(C#N)c1` (stereo not given) was run?
The value was 0.214% [at 42.5 µM].

`N#CC(CCc1ccc(Cl)cc1)(Cn1cncn1)c1ccccc1` (stereo not given) was tested. Which “activation” value did it give?
The value was -10.8%.

How did the “activation” value turn out when `C=CCC1=C(C)[C@@H](OC(=O)[C@@H]2[C@@H](C=C(C)C)C2(C)C)CC1=O` was run?
The value was -14.7%.

`Nc1c(Br)cc([N+](=O)[O-])cc1[N+](=O)[O-]` was tested. Which “activation” value did it give?
Its value is -2.37%.

Which “activation” value does the source give for `O=C(N[C@H]1CN2CCC1CC2)c1cc2ccoc2cn1` here?
Its value is 0.103%.

`CCOC(=O)C(c1c(O)c2ccccc2oc1=O)c1c(O)c2ccccc2oc1=O` was tested. Which “activation” value did it give?
The value was -0.516% [at 42.5 µM].

Which activation does the source give for `CC1=C(C(=O)O)N2C(=O)[C@@H](N)[C@H]2SC1` here?
The activation was 0.456% [at 19 µM].

How did the “activation” value turn out when `O=C1CN=C(c2ccccc2)c2cc([N+](=O)[O-])ccc2N1` was run?
The value was 0.888% [at 42.5 µM].

How did the “activation” value turn out when `CCOP(=S)(OCC)SCSP(=S)(OCC)OCC` was run?
The value was 0.28%.

With `O=C(O)c1ccc2[nH]cc(CCCCN3CC=C(c4ccccc4)CC3)c2c1` as the compound, how does the “activation” value read?
Its value is -0.991% [at 42.5 µM].

`CC(Cl)(Cl)[N+](=O)[O-]` was tested. Which “activation” value did it give?
Its value is -0.525%.

How did the “activation” value turn out when `NC(=O)c1cc([N+](=O)[O-])cc([N+](=O)[O-])c1` was run?
Its value is 1.38% [at 42.5 µM].

For `BrCCCCCCBr`, which “activation” value is on record?
The value was 1.67%.

How did the “activation” value turn out when `OCCBr` was run?
Its value is -0.174%.
